PubChem BioAssay
Activity calls are given as the source filed them.

What was measured:
[1] = test system: Plasmodium falciparum Sir2 (PF13_0152, Sir2A); assay: pfSir2 binders on small-molecule microarrays, primary screen, biochemical, small-molecule microarray, 635 nm fluorescence (AID 1098); settings: small-molecule microarray binding, fluorescence 635 nm; higher = more signal;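 also: score merges spot fluorescence intensity with its signal-to-noise ratio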
[2] = small-molecule microarray binders of probe aDKK1, primary screen, biochemical, biotinylated probe, 635/667 nm fluorescence (AID 1099); settings: higher = more signal;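 also: score merges 667nm spot fluorescence with signal to noise across triplicate slides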
[3] = small-molecule microarray binders of probe aCHRDL2, primary screen, biochemical, biotinylated probe, 635/667 nm fluorescence (AID 1100); settings: higher = more signal
[4] = splicing luciferase reporter signal modulators, primary screen, spliceosome inhibition project, cell-based, HEK293, splice +/- reporter (AID 1101); settings: luminescence, 24 h, higher = more signal, called active from +8 up or from −8 down;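 also: HEK293 cells carrying a splicing-competent luciferase reporter gene; test concentration not given here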
[5] = target: Fibroblast growth factor 10 (Homo sapiens) (UniProt O15520); assay: FGF10 binders on small-molecule microarrays, primary screen, biochemical, small-molecule microarray, 635 nm fluorescence (AID 1102); settings: FGF10 binding, fluorescence 635 nm, higher = more signal
[6] = test system: glycogen synthase kinase-3 (GSK3A per assay name; protocol says GSK3B); assay: GSK3 binders on small-molecule microarrays, primary screen, biochemical, small-molecule microarray, 635 nm fluorescence, GSK3A (AID 1103); settings: small-molecule microarray binding, fluorescence 635 nm; higher = more signal; also: the record names both GSK3A and GSK3B
[7] = target: Epidermal growth factor receptor (Homo sapiens) (UniProt P00533); assay: EGFR binders on small-molecule microarrays, primary screen, biochemical, small-molecule microarray, 635 nm fluorescence (AID 1104); settings: EGFR binding, higher = more signal;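 also: score merges 667 nm emission intensity with spot signal to noise over triplicate slides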
[8] = target: Follistatin-related protein 3 (Homo sapiens) (UniProt O95633); assay: FSTL3 binders on small-molecule microarrays, primary screen, biochemical, small-molecule microarray, 635 nm fluorescence (AID 1105); settings: FSTL3 binding, higher = more signal;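 also: score merges emission near 667 nm and signal to noise per printed spot across three slides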
[9] = target: Dickkopf-related protein 1 (Homo sapiens) (UniProt O94907); assay: DKK1 binders on small-molecule microarrays, primary screen, biochemical, small-molecule microarray, 635 nm fluorescence scan (AID 1106); settings: DKK1 binding, higher = more signal;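 also: score merges emission near 667 nm with signal to noise over three replicate slides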
[10] = test system: Inhibin beta A chain (activin A); assay: INHBA (activin A) binders on microarrays, primary screen, biochemical, small-molecule microarray, 635 nm fluorescence scan (AID 1107); settings: small-molecule microarray binding, higher = more signal;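 also: mouse activin A protein probed at 4.33 µg/mL on printed slides; score merges bound-protein fluorescence near 667 nm with spot signal-to-noise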
[11] = test system: Human papillomavirus type 1a protein E7 (residues 44-93); assay: HPV1a E7 fragment binders on microarrays, primary screen, biochemical, small-molecule microarray, residues 44-93, 635 nm fluorescence (AID 1108); settings: small-molecule microarray binding, fluorescence 635 nm; higher = more signal;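 also: E7 fragment applied at 1 µg/mL in TBST for 1 h at 4 C; score combines spot fluorescence with its signal to noise ratio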
[12] = modulators of HCV replicon luciferase signal, primary screen, HCV replication inhibitor project, Huh7 cells, luciferase reporter (AID 1109); settings: 48 h, higher = more signal;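 also: huh7 hepatoma cells harbouring a luciferase neomycin HCV replicon reporter; luciferase luminescence as measure of HCV replicon replication; test concentration not given here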
[13] = target: Left-right determination factor 2 (Homo sapiens) (UniProt O00292); assay: LEFTY2 binders on small-molecule microarrays, primary screen, biochemical, small-molecule microarray, 635 nm fluorescence scan (AID 1110); settings: LEFTY2 binding, higher = more signal
[14] = target: Calmodulin-1 (Homo sapiens) (UniProt P0DP23); assay: CALM1 binders on microarrays, EGTA buffer, profiling panel, biochemical, small-molecule microarray, Cy5-labelled CALM1 (AID 1111); settings: Cy5-CALM1 binding fluorescence, higher = more signal;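 also: labelled calmodulin applied in Tris saline Tween buffer holding calcium plus EGTA and DTT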
[15] = target: Calmodulin-1 (Homo sapiens) (UniProt P0DP23); assay: calcium-bound CALM1 binders on microarrays, profiling panel, artefact control for SMM control-protein annotation, biochemical, small-molecule microarray, Cy5-labelled CALM1, plus calcium (AID 1112); settings: Cy5-CALM1 binding fluorescence, higher = more signal;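 also: score merges spot fluorescence with signal to noise from triplicate slides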
[16] = small-molecule microarray binders of probe aWnt5a, primary screen, biochemical, biotinylated probe, 635/667 nm fluorescence (AID 1113); settings: higher = more signal;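 also: score merges 667 nm fluorescence intensity with signal-to-noise per printed feature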
[17] = small-molecule microarray binders of probe aShh, primary screen, biochemical, biotinylated probe, 635/667 nm fluorescence (AID 1114); settings: higher = more signal;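 also: probe is biotin-labelled aShh protein from a stem cell growth factor screen; measures binding of labelled protein to compounds printed on the slide; score merges feature fluorescence at 667 nm with signal-to-noise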
[18] = small-molecule microarray binders of probe aNog, primary screen, biochemical, biotinylated probe, 635/667 nm fluorescence (AID 1115); settings: higher = more signal;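 also: probe is biotinylated aNog protein used at 0.15 µg/mL for 1 h at 4 C; z-score combines 667 nm fluorescence of each spot with its signal to noise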
[19] = target: Torsin-1A-interacting protein 1 (Homo sapiens) (UniProt Q5JTV8); assay: LAP1 binders from COS7 cell lysate, primary screen, small-molecule microarray, 635/667 nm fluorescence (AID 1116); settings: COS7-hLAP1 lysate binding, 635 nm fluorescence, higher = more signal
[20] = target: Alpha-bungarotoxin (Bungarus multicinctus) (UniProt P60615); assay: alpha-bungarotoxin binders on microarray, profiling panel, artefact control for SMM control protein annotation, biochemical, small-molecule microarray, Alexa647 label, 635/667 nm fluorescence (AID 1117); settings: alpha-BTX-A647 binding fluorescence, higher = more signal
Alpha-bungarotoxin (Bungarus multicinctus), sequence (P60615 whole entry, looked up): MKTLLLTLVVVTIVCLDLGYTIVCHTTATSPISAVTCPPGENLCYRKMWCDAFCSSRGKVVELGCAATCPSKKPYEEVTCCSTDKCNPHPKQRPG

Follistatin-related protein 3 (Homo sapiens), sequence (O95633 whole entry, looked up): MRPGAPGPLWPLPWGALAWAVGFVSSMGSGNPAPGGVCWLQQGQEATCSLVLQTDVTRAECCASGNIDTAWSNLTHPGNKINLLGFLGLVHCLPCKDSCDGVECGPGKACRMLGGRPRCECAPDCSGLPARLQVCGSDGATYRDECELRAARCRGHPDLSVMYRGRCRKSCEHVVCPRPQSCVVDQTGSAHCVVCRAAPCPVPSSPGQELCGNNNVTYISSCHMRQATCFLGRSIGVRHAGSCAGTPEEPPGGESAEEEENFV
Dickkopf-related protein 1 (Homo sapiens), sequence (O94907 whole entry, looked up): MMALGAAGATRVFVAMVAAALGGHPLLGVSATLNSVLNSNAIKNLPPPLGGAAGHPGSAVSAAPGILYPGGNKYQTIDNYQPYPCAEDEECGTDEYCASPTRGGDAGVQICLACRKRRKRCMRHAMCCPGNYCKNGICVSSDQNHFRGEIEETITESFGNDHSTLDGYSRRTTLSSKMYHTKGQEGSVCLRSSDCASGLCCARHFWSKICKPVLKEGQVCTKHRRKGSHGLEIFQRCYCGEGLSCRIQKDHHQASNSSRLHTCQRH
Epidermal growth factor receptor (Homo sapiens), sequence (P00533 whole entry, looked up): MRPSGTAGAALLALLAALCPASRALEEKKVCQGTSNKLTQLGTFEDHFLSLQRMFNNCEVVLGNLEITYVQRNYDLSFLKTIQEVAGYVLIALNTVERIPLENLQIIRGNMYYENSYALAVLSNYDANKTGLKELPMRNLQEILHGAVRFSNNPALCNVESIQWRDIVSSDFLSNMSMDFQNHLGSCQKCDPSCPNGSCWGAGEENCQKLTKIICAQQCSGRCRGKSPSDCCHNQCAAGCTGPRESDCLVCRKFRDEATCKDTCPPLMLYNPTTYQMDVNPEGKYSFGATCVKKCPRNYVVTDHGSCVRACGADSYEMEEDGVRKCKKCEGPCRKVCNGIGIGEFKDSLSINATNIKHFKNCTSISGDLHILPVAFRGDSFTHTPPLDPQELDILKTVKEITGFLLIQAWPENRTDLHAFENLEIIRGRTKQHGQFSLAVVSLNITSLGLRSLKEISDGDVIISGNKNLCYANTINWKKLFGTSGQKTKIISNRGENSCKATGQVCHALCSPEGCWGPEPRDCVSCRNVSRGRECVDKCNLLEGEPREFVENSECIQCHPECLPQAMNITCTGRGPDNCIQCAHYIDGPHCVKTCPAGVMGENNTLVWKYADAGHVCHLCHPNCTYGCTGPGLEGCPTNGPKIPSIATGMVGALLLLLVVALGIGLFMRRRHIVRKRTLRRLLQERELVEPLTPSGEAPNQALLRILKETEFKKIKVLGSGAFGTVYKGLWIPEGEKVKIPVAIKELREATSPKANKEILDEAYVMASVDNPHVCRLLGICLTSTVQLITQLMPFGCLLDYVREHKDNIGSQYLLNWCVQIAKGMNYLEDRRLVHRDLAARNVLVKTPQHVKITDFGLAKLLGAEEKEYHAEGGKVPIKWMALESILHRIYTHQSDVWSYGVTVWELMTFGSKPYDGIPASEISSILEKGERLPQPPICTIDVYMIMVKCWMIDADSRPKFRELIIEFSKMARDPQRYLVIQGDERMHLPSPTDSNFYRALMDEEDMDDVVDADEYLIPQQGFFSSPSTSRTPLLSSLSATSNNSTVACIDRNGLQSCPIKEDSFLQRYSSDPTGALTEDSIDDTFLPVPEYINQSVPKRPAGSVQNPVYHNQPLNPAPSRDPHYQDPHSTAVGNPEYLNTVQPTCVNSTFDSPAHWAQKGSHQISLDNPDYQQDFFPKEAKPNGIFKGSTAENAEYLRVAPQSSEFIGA
Left-right determination factor 2 (Homo sapiens), sequence (O00292 whole entry, looked up): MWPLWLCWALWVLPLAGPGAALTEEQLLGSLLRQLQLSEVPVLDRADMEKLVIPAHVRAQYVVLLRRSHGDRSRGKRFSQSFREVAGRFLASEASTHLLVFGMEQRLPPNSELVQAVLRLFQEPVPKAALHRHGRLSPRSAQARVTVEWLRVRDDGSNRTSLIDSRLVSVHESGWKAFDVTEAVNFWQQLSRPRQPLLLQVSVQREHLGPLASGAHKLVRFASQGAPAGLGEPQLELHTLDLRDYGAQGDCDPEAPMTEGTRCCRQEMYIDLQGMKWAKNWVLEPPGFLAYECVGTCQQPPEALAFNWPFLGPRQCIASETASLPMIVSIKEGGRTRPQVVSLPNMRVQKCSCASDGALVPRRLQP
Fibroblast growth factor 10 (Homo sapiens), sequence (O15520 whole entry, looked up): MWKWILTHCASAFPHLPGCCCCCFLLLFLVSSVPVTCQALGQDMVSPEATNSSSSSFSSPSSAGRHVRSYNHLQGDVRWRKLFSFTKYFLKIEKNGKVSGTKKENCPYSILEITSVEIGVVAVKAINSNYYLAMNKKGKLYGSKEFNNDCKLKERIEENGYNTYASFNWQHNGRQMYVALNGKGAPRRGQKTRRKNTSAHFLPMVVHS
Torsin-1A-interacting protein 1 (Homo sapiens), sequence (Q5JTV8 whole entry, looked up): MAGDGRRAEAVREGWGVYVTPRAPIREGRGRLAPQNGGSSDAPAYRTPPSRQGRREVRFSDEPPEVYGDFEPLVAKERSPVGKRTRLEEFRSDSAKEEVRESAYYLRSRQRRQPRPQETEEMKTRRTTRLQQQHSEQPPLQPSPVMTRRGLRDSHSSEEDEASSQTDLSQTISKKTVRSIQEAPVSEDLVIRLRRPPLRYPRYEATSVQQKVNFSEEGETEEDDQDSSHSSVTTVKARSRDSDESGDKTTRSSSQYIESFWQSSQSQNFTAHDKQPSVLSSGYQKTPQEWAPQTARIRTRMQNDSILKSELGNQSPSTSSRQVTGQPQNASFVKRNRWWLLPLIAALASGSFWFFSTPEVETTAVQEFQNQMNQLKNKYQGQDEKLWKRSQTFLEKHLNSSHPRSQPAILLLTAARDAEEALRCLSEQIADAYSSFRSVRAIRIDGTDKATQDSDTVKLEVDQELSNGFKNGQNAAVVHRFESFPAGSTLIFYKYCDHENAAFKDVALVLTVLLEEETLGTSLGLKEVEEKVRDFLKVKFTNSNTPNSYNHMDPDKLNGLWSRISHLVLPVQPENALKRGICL

Row | Compound | composite z-score [1] | composite z-score [2] | composite z-score [3] | z-score [4] | composite z-score [5] | composite z-score [6] | composite z-score [7] | composite z-score [8] | composite z-score [9] | composite z-score [10] | composite z-score [11] | z-score [12] | composite z-score [13] | composite z-score [14] | composite z-score [15] | composite z-score [16] | composite z-score [17] | composite z-score [18] | composite z-score [19] | composite z-score [20]
1 | CC(C)[Si](C#CCCCC#N)(O[C@H](c1ccccc1)c1cn(Cc2cccc(Cl)c2)nn1)C(C)C | 0.397 | -0.0654 | -0.594 | -1.64 (inactive) | 0.483 | 1.18 | 0.376 | 1.11 | 0.968 | -0.018 | 1.31 | -1.7 | 0.634 | -0.412 | -0.745 | -0.0977 | -0.0553 | -0.467 | 0.423 | -0.0534
2 | O=C1NC(=O)C2C1C=CC(C(O)c1ccc(I)cc1)N2Nc1ccc(Cl)cc1Cl (stereo not given) | 1.03 | 0.418 | 1.08 | -1.09 (inactive) | 0.41 | 0.782 | -0.079 | 0.425 | -0.235 | 0.871 | 1.36 | -0.644 | -0.562 | 1.84 | 0.99 | -0.0236 | -0.0056 | 1.66 | 1.05 | 1.1
3 | CCCCC(=C=CC[C@@H](O)c1cccc(OCCO)c1)C[C@@H](O)c1ccccn1 | 1.6 | -0.132 | -0.387 | -0.123 (inactive) | 1.06 | 0.839 | -0.181 | 1.07 | 0.168 | 0.869 | 1.35 | -0.617 | 0.229 | 1.16 | -0.946 | -0.0735 | -0.0553 | 0.144 | 1.25 | 1.16
4 | COC(=O)C[C@H]1O[C@@H](CCc2ccccc2)[C@@H](C)[C@@H]1[Si](C)(C)c1ccc(OC)cc1 | -1.04 | -0.0884 | -0.149 | 0.0234 (inactive) | -0.587 | -1.04 | 0.239 | -0.232 | 0.149 | 0.0026 | -0.504 | -0.638 | -0.0374 | -0.606 | 0.125 | -0.232 | -0.439 | -0.266 | -0.562 | -0.763
5 | C=CCOC(=O)[C@H]1[C@@H]2C(=O)O[C@@H](c3ccccc3)[C@@H](c3ccccc3)N2[C@@H](c2ccc(OCCOC(=O)[C@@H]3C[C@@H]4C(=O)N5CCC[C@H]5C(=O)N4[C@@H]3c3cccc(OCCO)c3)cc2)[C@]12C(=O)Nc1ccc(I)cc12 | 1.59 | -0.214 | -0.158 | 0.0567 (inactive) | 1.42 | 1.15 | 0.702 | 1.39 | 1.2 | 0.76 | 1.39 | -1.46 | 0.872 | 0.784 | -0.0883 | -0.0758 | 0.0098 | 0.935 | -0.571 | 1.39
6 | O=C1OCCC/C=C\[C@H]2OC34C=CCN(c5ccc6ccccc6c5)C(=O)[C@H]3N(CCCCCO)C(=O)[C@@H]4C12 (stereo not given in full) | 0.227 | -0.319 | 0.364 | -0.447 (inactive) | -0.862 | -1.35 | -0.756 | -0.613 | -0.974 | 0.633 | -2.53 | -0.57 | -1.07 | -0.381 | -0.645 | -0.28 | 0.0141 | -0.0428 | -1.28 | -0.23
7 | CC(c1ccccc1)C(O)C1C=CC2C(=O)N(c3ccccc3)C(=O)C2N1Nc1ccccc1 (stereo not given) | 1.18 | 0.807 | 0.818 | -0.716 (inactive) | 1.4 | 0.297 | 0.177 | 1.46 | -0.0656 | 0.215 | 1.5 | -2.44 | -0.0093 | 1.5 | 0.993 | -0.0758 | -0.0702 | 1.44 | 1.11 | 1.98
8 | CN(C)C(=O)[C@]1(Cc2ccccc2)N=C(c2ccc(OCCCO)cc2)O[C@@H]1c1ccccc1N=[N+]=[N-] | 0.684 | 0.74 | 1.05 | -0.968 (inactive) | 1.5 | 1.3 | 0.382 | 0.817 | 0.173 | 1.25 | 1.4 | -2.58 | 0.357 | 1.63 | 0.393 | 0.0926 | 0.398 | -0.0332 | 2.01 | 1.37
9 | C#CCNCc1ccccc1 | -0.375 | -0.192 | -0.288 | 0.258 (inactive) | 0.2 | 0.539 | 0.397 | 0.349 | 0.183 | 0.209 | 0.297 | 0.141 | 0.689 | -0.389 | -0.163 | -0.213 | -0.291 | -0.213 | 0.195 | 0.34
10 | CO[C@H]1O[C@H](CO)[C@@H](OC(=O)Nc2ccccc2)[C@@H]2OC(=O)[C@@H](Cc3ccc4ccccc4c3)C/C=C/C[C@H](Cc3ccc4ccccc4c3)C(=O)O[C@@H]12 | 1.08 | 0.134 | 0.402 | -0.916 (inactive) | 1.08 | 0.899 | 0.204 | 0.531 | -0.112 | 0.962 | 0.601 | -2.92 | 0.0985 | 0.697 | -0.56 | -0.006 | -0.237 | 1.3 | 1.72 | 0.322
11 | COC(=O)[C@]1(CCC(=O)OC(C)(C)C)N=C(c2ccc(OCCCO)cc2)O[C@@H]1c1ccccc1 | 1.37 | 0.46 | 0.779 | -0.783 (inactive) | -0.361 | -0.495 | -0.754 | -0.577 | -0.563 | -0.0102 | 0.529 | -2.73 | -1.45 | -0.221 | 0.271 | -0.0405 | 0.04 | 1.24 | 1.79 | 1.29
